An excerpt weighted towards active compounds, which were near 12% of everything screened.
Sfp PPTase inh: inhibitors of Bacillus subtilis Sfp phosphopantetheinyl transferase. Q9F4F7. Biochemical Sfp PPTase activity, qHTS. Potency, µM, for inactives: largest response in the series, negative = inhibition, most hits filed as inhibitors. 310,000 tested, 3.5% active;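 also: the enzyme is Sfp with the accession as filed and its product quenches rhodamine fluorescence; 0% = enzyme reaction without inhibitor and -100% = no enzyme wells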
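Step 1, compound plus 15 nM Sfp-PPTase, 15 min, room temperature. Step 2, add rhodamine-CoA (5 uM) and BHQ-2-YbbR (12.5 uM). Step 3, read 525/598 nm fluorescence at 0 and 30 min.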
HP1b chromo inh: inhibitors of HP1-beta chromodomain binding to methylated histone tails | P83916 | AlphaScreen HP1-beta / biotin-H3K9me3 peptide binding | Potency, µM (series often up to 114 µM), inactives show top-dose activity change, negative = inhibition, hits mostly inhibitors | 390,000 tested, 0.56% active | AID 540317; also: nearly all actives have a fitted effect of over 70% in size
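AlphaScreen: HP1-beta (50 nM) preformed 30 min with biotin-H3(1-18)K9me3 peptide (50 nM) in PBS pH 7.4, 0.01% Tween-20. Compound added for 30 min at RT, then streptavidin donor/nickel chelate acceptor beads (10 ug/mL) for 30 min.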
JMJD2A Tudor inh: JMJD2A Tudor domain (human) inhibition; O75164; AlphaScreen JMJD2A-Tudor / H3K4me3 peptide binding; Potency, µM (highest dose often 114 µM), without a hit: at the top dose activity change, negative = inhibition, most hits filed as inhibitors; 390,000 tested, 4.4% active; also: % is scaled to controls: 0 for no effect and ±100 for the full control effect; nearly all actives have a fitted effect of over 50% in size
Target sequence (O75164 whole entry, looked up, the tested form may be a part): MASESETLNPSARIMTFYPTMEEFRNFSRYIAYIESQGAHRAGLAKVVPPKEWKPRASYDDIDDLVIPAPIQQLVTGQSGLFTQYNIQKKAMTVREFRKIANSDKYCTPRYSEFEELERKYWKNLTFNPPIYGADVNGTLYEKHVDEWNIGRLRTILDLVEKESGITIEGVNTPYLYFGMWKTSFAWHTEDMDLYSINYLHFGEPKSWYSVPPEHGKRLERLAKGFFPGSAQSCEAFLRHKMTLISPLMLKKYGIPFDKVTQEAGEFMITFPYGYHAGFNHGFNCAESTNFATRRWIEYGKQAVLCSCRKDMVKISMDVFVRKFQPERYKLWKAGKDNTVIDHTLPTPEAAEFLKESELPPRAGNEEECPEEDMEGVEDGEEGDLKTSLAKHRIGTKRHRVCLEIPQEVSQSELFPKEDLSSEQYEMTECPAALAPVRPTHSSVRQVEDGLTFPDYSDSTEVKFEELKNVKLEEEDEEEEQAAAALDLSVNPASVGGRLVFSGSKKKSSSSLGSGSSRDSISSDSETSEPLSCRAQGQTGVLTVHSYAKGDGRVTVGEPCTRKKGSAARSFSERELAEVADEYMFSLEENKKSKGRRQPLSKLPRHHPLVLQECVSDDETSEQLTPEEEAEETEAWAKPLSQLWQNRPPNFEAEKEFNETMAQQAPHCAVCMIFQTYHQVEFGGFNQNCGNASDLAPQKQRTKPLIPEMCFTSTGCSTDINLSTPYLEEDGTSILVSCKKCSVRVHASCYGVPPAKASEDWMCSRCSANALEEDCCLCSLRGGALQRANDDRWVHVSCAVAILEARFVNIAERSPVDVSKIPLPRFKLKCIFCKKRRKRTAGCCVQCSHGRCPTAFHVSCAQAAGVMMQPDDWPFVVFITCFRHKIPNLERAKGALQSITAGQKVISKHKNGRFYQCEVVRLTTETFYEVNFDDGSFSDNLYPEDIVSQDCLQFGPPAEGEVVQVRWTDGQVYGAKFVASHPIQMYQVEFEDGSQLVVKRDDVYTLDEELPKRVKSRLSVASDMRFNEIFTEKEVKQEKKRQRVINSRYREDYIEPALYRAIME
G9a block: G9a (human) methyltransferase inhibition; Q96KQ7; G9a H3K9 monomethylation, AlphaScreen, 2 h; Potency, µM (top dose mostly 102 µM), without a hit: at the top dose activity, negative = inhibition, most hits filed as inhibitors; 350,000 tested, 8.8% active; AID 504332; also: % is scaled to controls: 0 for no effect and ±100 for the full control effect; nearly all actives have a fitted effect of over 75% in size
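AlphaScreen read-out: biotin-H3K9 peptide (500 nM) methylation by 20 nM enzyme with 20 uM SAM, 2 h at room temperature after 15 min compound preincubation; anti-monomethyl H3K9 antibody plus donor/acceptor beads, 10 min dark.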
BAZ2B block: BAZ2B (human) inhibition. Potency, µM (titrated, usually from 114 µM), for the others: at the highest dose activity change, negative = inhibition, usual class: inhibitors. AlphaScreen BAZ2B-H3K14Ac peptide displacement. Q9UIF8. 360,000 tested, 4.4% active; also: % is scaled to controls: 0 for no effect and ±100 for the full control effect; nearly all actives have a fitted effect of over 60% in size
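AlphaScreen displacement: compounds (up to 110uM) incubated 30 min at room temperature with a preformed 50 nM BAZ2B/50 nM biotinylated H3K14Ac peptide complex in PBS pH 7.4 with Tween-20. Donor and acceptor beads at 10 ug/mL final added, 20 min light-protected before reading.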
* = called active by the depositor; ! = not active in a repeat; [ ] = remark or other dose. Calls follow the shape of the dose curve; as a rule, active = well fitted curve in the direction sought with a large enough effect; inconclusive = small, poorly fitted or top-dose-only effect, or another doubt; inactive = no such curve, though single readings can be large; an effect the other way counts as inactive or inconclusive. Potency is read from the fitted curve at half-maximal effect.

Screening CCC(=O)Nc1ccc(NC(=S)NC(=O)/C=C/c2ccco2)cc1 returned Sfp PPTase inh -1.8%, HP1b chromo inh -9.3%, JMJD2A Tudor inh inconclusive, G9a block -9.3%[0.501 µM] and BAZ2B block -30.6%.
For Cc1ccc(-c2nn(-c3ccccc3)cc2/C=C/C(=O)O)o1 the results were Sfp PPTase inh -104.2%, HP1b chromo inh 36.1%, JMJD2A Tudor inh -23.9%, G9a block 28.2µM* and BAZ2B block inconclusive.
`CC(C)c1ccc(N2C(=O)/C(=C/N(C)C)SC2=S)cc1` gave Sfp PPTase inh 27.8%, HP1b chromo inh inconclusive, JMJD2A Tudor inh 44.7µM*, G9a block 50.1µM* and BAZ2B block 44.7µM*.
`CC1CCc2nc(-c3cc4c(ccc5ccccc54)oc3=O)sc2C1` (centres undefined) gave HP1b chromo inh 18.5%[57 µM] and JMJD2A Tudor inh 10.8%[57.1 µM].
For Cc1ccc(-c2cnc(SCCNC(=O)c3ccco3)[nH]2)cc1 the results were HP1b chromo inh -0.3%, JMJD2A Tudor inh -21.2%, G9a block 44.7µM* and BAZ2B block -34.0%.
Screening Nc1nc2sc3c(c2cc1C(=O)N1CCOCC1)CCCC3 returned Sfp PPTase inh -16.2%, HP1b chromo inh 6.1%, JMJD2A Tudor inh 14.1µM*, G9a block inconclusive and BAZ2B block -38.9%.
`O=C(O)c1c2c(nc3ccc(F)cc13)CCC2` gave Sfp PPTase inh 10.4%, HP1b chromo inh 13.9%, JMJD2A Tudor inh -11.7%, G9a block -22.0%[59 µM] and BAZ2B block 6.2%.
c1ccc2sc(-c3ccncc3)nc2c1 was read as Sfp PPTase inh 13.7%, HP1b chromo inh 28.6%, JMJD2A Tudor inh -0.7%, G9a block 13.6% and BAZ2B block -2.8%.
Screening O=C1/C(=C/c2ccc(F)cc2)SC(=S)N1Nc1ncc(C(F)(F)F)cc1Cl returned Sfp PPTase inh 50.1µM*, HP1b chromo inh -5.4%, JMJD2A Tudor inh 63.1µM*, G9a block 44.7µM* and BAZ2B block -3.7%.
Screening COc1ccc(C2C(C(=O)c3sc(C)nc3C)=C(O)C(=O)N2CCN(C)C)cc1 (centres undefined) returned Sfp PPTase inh 17.5%, HP1b chromo inh 29.3%, JMJD2A Tudor inh 15.2%, G9a block -7.0%[12.7 µM] and BAZ2B block 10.6%.
`CCCOc1ccc(C(=O)Nc2nonc2-c2ccc(OCC)cc2)cc1` gave HP1b chromo inh 16.0%, JMJD2A Tudor inh -15.1%, G9a block -16.6%[59 µM] and BAZ2B block -0.9%.
COc1ccc(N(C)C(=O)Cn2cc(S(=O)(=O)N3CCN(c4ccccc4F)CC3)c3ccccc3c2=O)c(OC)c1 was read as HP1b chromo inh 21.1%, JMJD2A Tudor inh -19.5%, G9a block -33.2%[59 µM] and BAZ2B block -14.2%.
Cc1nnc(NC(=O)C2CCN(C(=O)c3ccco3)CC2)s1 was read as Sfp PPTase inh 1.3%, HP1b chromo inh -13.3%, JMJD2A Tudor inh -4.1%, G9a block inconclusive and BAZ2B block 4.1%.
For O=C(Nc1cc(Cl)cc(Cl)c1)c1ccc(F)c(S(=O)(=O)NC2CCCC2)c1 the results were HP1b chromo inh 35.3%, JMJD2A Tudor inh -20.8%, G9a block 0.1%[59 µM] and BAZ2B block -0.1%.
For CC(C)[C@H]1c2ccc(F)cc2CC[C@@]1(CCN(C)CCCc1nc2ccccc2[nH]1)OC(=O)C1CC1 the results were Sfp PPTase inh 44.7µM* and G9a block 12.6µM*.
`O=C(N/C(=C/c1ccco1)C(=O)N1CCCCCC1)c1ccccc1` gave Sfp PPTase inh -0.1%, HP1b chromo inh -15.2%, JMJD2A Tudor inh -16.4%, G9a block 44.7µM* and BAZ2B block 1.7%.
`CCOc1ccccc1C1CC(=O)NC(SCC(=O)Nc2nccs2)=C1C#N` (centres undefined) gave Sfp PPTase inh inconclusive, HP1b chromo inh 34.1%, JMJD2A Tudor inh -15.1%, G9a block 14.1µM* and BAZ2B block -12.1%.
For NC(=O)CSc1nnc(-c2ccccn2)n1N the results were Sfp PPTase inh -5.8%, HP1b chromo inh 30.0%, JMJD2A Tudor inh 70.8µM*, G9a block -7.4% and BAZ2B block 22.4µM*.
CCCCOc1ccc(C(=O)N/C(=C\c2ccc(Br)cc2)C(=O)NC2CCCCC2)cc1 was read as HP1b chromo inh 16.7%, JMJD2A Tudor inh -15.0%, G9a block -2.5%[59 µM] and BAZ2B block 1.5%.
Screening Cn1cncc1C#Cc1ccc2cc(CCO)oc(=O)c2c1 returned HP1b chromo inh 41.4%, JMJD2A Tudor inh -28.1%, G9a block 1.1%[0.501 µM] and BAZ2B block 56.2µM*.
Screening Cc1nc(C)c(-c2csc(Nc3cccc(O)c3)n2)s1 returned Sfp PPTase inh -7.2%, HP1b chromo inh 12.0%, JMJD2A Tudor inh -25.4%, G9a block 50.1µM* and BAZ2B block inconclusive.
Cc1ccc(-n2cc(CNCCn3nc(C)cc3C)c(-c3ccc(F)cc3)n2)cc1 was read as Sfp PPTase inh 44.7µM*, HP1b chromo inh 28.8%, JMJD2A Tudor inh -26.6%, G9a block 4.8%[0.501 µM] and BAZ2B block -11.6%.
Screening CCc1cc2c(=O)c(-c3nc4ccccc4n3C)c(COCC(=O)O)oc2cc1O returned Sfp PPTase inh 13.1%, HP1b chromo inh 18.2%, JMJD2A Tudor inh inconclusive, G9a block -1.5%[59 µM] and BAZ2B block inconclusive.
`O=C(/C=C/c1ccco1)NC(=S)Nc1ccc(O)c(-c2nc3ccccc3s2)c1` gave Sfp PPTase inh -19.2%, HP1b chromo inh -1.4%, JMJD2A Tudor inh inconclusive, G9a block 39.8µM* and BAZ2B block -3.5%.
`COCCCNC(=O)Nc1cc(C(=O)NCc2ccc(OC)cc2)ccc1N1CCCC1` gave HP1b chromo inh 25.3%, JMJD2A Tudor inh -13.9%, G9a block -8.0%[59 µM] and BAZ2B block -20.2%.
For O=C(NCc1ccco1)C1CC(O)CN1C(=O)Nc1ccccc1 (centres undefined) the results were Sfp PPTase inh 4.9%, HP1b chromo inh -25.4%, JMJD2A Tudor inh -14.8%, G9a block 22.3% and BAZ2B block 0.4%.
For O=C(NCc1ccco1)c1cc(NS(=O)(=O)c2cccc([N+](=O)[O-])c2)ccc1O the results were Sfp PPTase inh 8.3%, HP1b chromo inh -23.7%, JMJD2A Tudor inh -35.6%, G9a block 50.1µM* and BAZ2B block inconclusive.
For CCOC(=O)c1[nH]cnc1C(=O)Nc1cccc(OC)c1 the results were Sfp PPTase inh 5.3%, HP1b chromo inh 29.3%, JMJD2A Tudor inh inconclusive, G9a block 28.2µM*! and BAZ2B block inconclusive.
For COCC(C)NCC(=O)NC(C)CCc1ccccc1 (centres undefined) the results were Sfp PPTase inh -15.7%, HP1b chromo inh -32.1%, JMJD2A Tudor inh 1µM*, G9a block 8.91µM* and BAZ2B block 56.2µM*.
For C[C@@H]1NC(=O)c2cc([N+](=O)[O-])cc(I)c2OCC[C@@H](C(=O)NC(CC(=O)O)C(N)=O)NC(=O)[C@H](CCC(=O)O)NC1=O (some centres undefined) the results were Sfp PPTase inh 15.6%, HP1b chromo inh 0.0%, JMJD2A Tudor inh inconclusive, G9a block 35.5µM* and BAZ2B block -27.4%.
